High-throughput results deposited in PubChem by National Center for Advancing Translational Sciences (NCATS).
In the library only some 14% were active in any assay of this set; here they are far more common.
HADH2 inh: inhibitors of human HADH2 dehydrogenase; Q99714; recombinant HADH2, NADH fluorescence, beta-hydroxybutyryl-CoA; Potency, µM (doses to about 57.1 µM), inactives show at the top dose activity change, negative = inhibition, actives largely listed as inhibitors; 3.4% of 73,000 active; AID 886; note: potency is the fitted concentration of half-maximal effect; % is set by controls: 0 for no effect and ±100 for the full control effect; nearly all actives have a fitted effect of over 60% in size
Target sequence (Q99714 whole entry, looked up, one chain of several): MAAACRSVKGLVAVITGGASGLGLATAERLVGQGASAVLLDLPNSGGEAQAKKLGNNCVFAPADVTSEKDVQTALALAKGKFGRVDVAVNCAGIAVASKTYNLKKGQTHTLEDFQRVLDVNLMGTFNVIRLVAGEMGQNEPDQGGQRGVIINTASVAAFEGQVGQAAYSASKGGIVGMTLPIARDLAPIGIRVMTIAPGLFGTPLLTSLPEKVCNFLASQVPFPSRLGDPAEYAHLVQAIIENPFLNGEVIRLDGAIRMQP
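Activity measured as NADH fluorescence gain (360/450 nm), taken as the change between first and last reads of a 4-min kinetic run. Conditions: pH 9.0 Tris buffer, 20 nM E. coli-expressed His-tagged enzyme, 1 mM NAD+, 90 uM beta-hydroxybutyryl-CoA; 15-min compound preincubation.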
CRE Fsk mod: CRE-bla signaling modulation under forskolin stimulation | CHO CRE-bla reporter (cAMP response element driving beta-lactamase), forskolin EC10, beta-lactamase ratio | Potency, µM (highest dose often 38.2 µM), inactives show top-dose activity change, negative = inhibition, hits mostly activators | 2.5% of 71,000 active; active = well fitted activation curve with a large enough effect in the signal ratio, with a control signal flat, not every such curve was filed as active; inconclusive = small, poorly fitted or top-dose-only effect, or effect the other way, or a change in a side signal; the % refers to the signal ratio; note: potency is the fitted concentration of half-maximal effect; % of control where 0% means no effect
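CRE-bla CHO cells stimulated with EC10 NKH 477 (water-soluble forskolin) and compound titrations, 3 h at 37C; beta-lactamase read with CCF4 after 2 h at room temperature. Activity from 460/530 nm emission ratio, AC50 values for positive or negative modulation.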
AID923: qHTS Assay for Allosteric/Competitive Inhibitors of Caspase-1: Spectroscopic Profiling in AFC Spectral Region | compound fluorescence, AFC spectral region (405/520 nm) | Potency, µM (top dose mostly 57.5 µM), for the others: at the highest dose fluorescence increase, actives largely listed as activators | 1.1% of 75,000 active | AID 923, 2007; note: potency is the fitted concentration of half-maximal effect; 0% is about no effect
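Titrations up to 57 uM read every 20 sec for 3 min (405/520 nm) with 50 nM caspase 1 and 5 uM Ac-WEHD-AFC, pH 7.5 HEPES buffer. Fluorescence-vs-time intercept gave baseline, scaled against on-plate AFC standard.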
4-MU autofl: compounds fluorescent in 4-MU spectral region; compound autofluorescence, 340/450 nm, 4-MU equivalents; active compounds read high; max dye-equivalent concentration, M; 11% of 59,000 active; in the data active = max dye-equivalent concentration above about 10 nM; inconclusive = mostly about 1.1 nM to 9.6 nM
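Compounds in 100 mM Tris, pH 8.0, incubated 15 min at room temperature, then fluorescence read at 340 nm excitation/450 nm emission. Signal converted to 4-MU dye-equivalent concentration using an on-plate six-point 4-MU standard curve.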
A350 autofl: compounds fluorescent in Alexa 350 spectral region. AID 590. Compound autofluorescence, 340/450 nm, Alexa 350 dye-equivalents; active compounds read high. max dye-equivalent concentration, M. 11% of 59,000 active; in the data active = max dye-equivalent concentration above about 10 nM; inconclusive = mostly about 1.1 nM to 9.6 nM
HSD17B inh: HSD17B dehydrogenase inhibition | Potency, µM (top dose mostly 57.1 µM), for the others: at the highest dose activity change, negative = inhibition, hits mostly inhibitors | Q99714 | 7.6% of 75,000 active | recombinant HSD17B10, NADH fluorescence kinetic;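 note: the protocol describes HADH2 (HSD17B10) and not the HSD17B4 of the title; potency is the fitted concentration of half-maximal effect; % is set by controls: 0 for no effect and ±100 for the full control effect; nearly all actives have a fitted effect of over 70% in size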
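20 nM HADH2, pH 9.0 Tris/Tween; cpd preinc 15 min RT; start w/ 1 mM NAD+ + 90 uM b-hydroxybutyryl-CoA; kinetic fluor ex360/em450 q30s x 4 min; delta last-first.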
CHO tox 24h: reduces CRE-bla CHO cell viability after 24 hours | AID 905 | activity, negative = viability loss, % at 46.1 µM | 120 tested, under 10 active | CRE-bla CHO viability, ATP luminescence, 24 h | shares compounds with CRE Fsk mod
CHO tox 40h: CHO cell toxicity at 40 h by ATP luminescence. shares compounds with CRE Fsk mod. CRE-bla CHO viability, ATP luminescence, 40 h. Potency, µM, without a hit: max response, most hits filed as inhibitors. 120 tested, under 10 active
CREB luc CRC: confirmation of CRE signaling potentiators in HEK293 CREB reporter cells. 80% of 120 active. AID 907. Potency, µM (top dose mostly 38.3 µM), without a hit: at the top dose activity, positive = activation, usual class: activators. shares compounds with CRE Fsk mod. HEK293 CRE-luc2P, NKH477 EC10 potentiation, luminescence, 4 h
The depositor's hits bear a star; i = inactive; ? = inconclusive; · = no result given; [ ] = dose if it differs, or a comment. Unless noted, calls come from the whole dose curve; as a rule, active = well fitted curve in the direction sought with a large enough effect; inconclusive = small, poorly fitted or top-dose-only effect, or another doubt; inactive = no such curve, though single readings can be large; an effect the other way counts as inactive or inconclusive.

SMILES	HADH2 inh	CRE Fsk mod	AID923	4-MU autofl	A350 autofl	HSD17B inh	CHO tox 24h	CHO tox 40h	CREB luc CRC
CN(C)C=C1C(=O)N(C2CCCCC2)C(=O)N(C2CCCCC2)C1=O	?	-10%	-2%	i	i	-8%	-28	?	?
COc1ccc(Cl)cc1NC(=O)CSc1ncnc2c1oc1ccccc12	15%	0.1µM*	-1%	i	i	1%	-8	-13%	1.3µM*
Cn1c(C(=O)N2CCC3(CC2)OCCO3)cc2c(=O)n(C)c3ccccc3c21	6%	?	3%	i	i	-5%	-7	-7%	14µM*
CC(C)(O)[C@H]1[C@H]2OC(=O)[C@@H]1[C@]1(O)C[C@H]3O[C@]34C(=O)O[C@H]2[C@]14C (tested in a mixture with another compound)	-13%	0%	3%	i	i	-3%	·	·	·
CC(C)C(=O)N1CCN(CCN=Cc2c(O)n(C)c(=O)n(C)c2=O)CC1	·	·	·	i	i	·	0	-4%	-1%
CCC[CH2][Sn]([Cl])([Cl])[Cl]	-2%	-12%	2%	·	·	-7%	·	·	·
CN=C=O	0%	-2%	12%	·	·	2%	·	·	·
COc1ccc(C(=O)O[C@H]2CC[C@@]3(C)[C@H]4CC[C@H]5[C@]3(C[C@]3(O)[C@H]6CN7C[C@H](C)CC[C@H]7[C@](C)(O)[C@]6(O)[C@H](O)C[C@]53O)O[C@]24O)cc1OC	16%[11.4 µM]	0%[7.6 µM]	0%[11.5 µM]	i	i	11%[11.4 µM]	·	·	·
